Fam108B counter: mouse Fam108B serine hydrolase inhibitors, primary screen, counter-screen for RBBP9 inhibitor project, biochemical, fluorescence polarization. recombinant Fam108B, FP-Rh probe fluorescence polarization. inhibition, % at 9.51 µM. 0.33% of 300,000 active;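 active = inhibition above the screen mean inhibition plus 3 SD, computed separately per campaign, cut at about 18% in these data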;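 also: inhibitors lower polarization as less probe binds the enzyme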
PAFAH1B3 inh: PAFAH1B3 enzyme inhibitors, primary screen, biochemical, fluorescence polarization, human; Platelet-activating factor acetylhydrolase IB subunit alpha1 (Homo sapiens), Q15102; recombinant PAFAH1B3, FP-rhodamine probe; inhibition, % at 3.39 µM; 0.28% of 340,000 active; AID 492972, 2010;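 active = inhibition above the screen-wide average of all tested compounds plus 3 SD, cut at about 25% in these data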;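 also: 0% = enzyme with DMSO only and 100% = wells lacking PAFAH1B3 protein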
PAFAH2 FP inh: PAFAH2 enzyme inhibitors, primary screen, biochemical, fluorescence polarization, human. Platelet-activating factor acetylhydrolase 2, cytoplasmic (Homo sapiens), Q99487. recombinant PAFAH2, FP-rhodamine activity probe. inhibition, % at 3.39 µM. 0.99% of 340,000 active. AID 492956, 2010;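 active = inhibition above the mean over all tested compounds plus 3 SD, cut at about 30% in these data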;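 also: inhibitors block probe labeling of enzyme so polarization drops; 0% = enzyme with DMSO and 100% = wells lacking PAFAH2 protein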
PME-1 inh: PME-1 inhibitors via competitive probe labeling, primary screen, biochemical, fluorescence polarization, FP-Rh probe, HTS; Protein phosphatase methylesterase 1 (Homo sapiens), Q9Y570; recombinant PME-1; inhibition, % at 5.9 µM; 0.53% of 320,000 active; AID 2130, 2009;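 active = inhibition above the campaign mean of all compounds plus 3 SD, cut at about 26% in these data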;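 also: competitive labeling of PME-1 active site by serine hydrolase directed probe; 0% = PME-1 with DMSO and 100% = wells lacking PME-1 enzyme; inhibitors block probe labeling so polarization falls and inhibition rises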
Target sequence (Q9Y570 whole entry, looked up): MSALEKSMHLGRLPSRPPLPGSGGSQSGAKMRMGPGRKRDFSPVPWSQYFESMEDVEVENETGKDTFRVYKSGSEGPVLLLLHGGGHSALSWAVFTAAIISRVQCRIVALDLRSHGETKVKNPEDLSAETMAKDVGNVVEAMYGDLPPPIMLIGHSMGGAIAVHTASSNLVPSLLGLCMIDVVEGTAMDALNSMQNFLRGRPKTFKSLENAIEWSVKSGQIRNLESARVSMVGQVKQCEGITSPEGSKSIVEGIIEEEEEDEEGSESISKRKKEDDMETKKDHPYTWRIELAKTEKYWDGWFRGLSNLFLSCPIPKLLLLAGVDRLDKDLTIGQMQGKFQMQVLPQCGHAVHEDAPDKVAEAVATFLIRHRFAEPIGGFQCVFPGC
PAFAH1B2 inh: PAFAH1B2 enzyme inhibitors, primary screen, biochemical, fluorescence polarization, human | recombinant PAFAH1B2, FP-rhodamine activity probe | inhibition, % at 3.39 µM | 1.2% of 340,000 active | Platelet-activating factor acetylhydrolase IB subunit alpha2 (Homo sapiens), P68402 | AID 492953, 2010;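 active = inhibition above the mean of all tested compounds plus 3 SD, cut at about 24% in these data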;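 also: 0% = enzyme with DMSO and 100% = wells lacking PAFAH1B2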
Target sequence (P68402 whole entry, looked up): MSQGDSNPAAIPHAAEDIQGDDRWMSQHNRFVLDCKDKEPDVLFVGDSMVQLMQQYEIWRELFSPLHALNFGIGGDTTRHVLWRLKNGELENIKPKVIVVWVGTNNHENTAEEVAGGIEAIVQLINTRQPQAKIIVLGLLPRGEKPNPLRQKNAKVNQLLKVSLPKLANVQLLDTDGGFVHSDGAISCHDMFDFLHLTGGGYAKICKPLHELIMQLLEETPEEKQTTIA
pPAFAH inh: pPAFAH enzyme inhibitors, primary screen, biochemical, fluorescence polarization, human; Platelet-activating factor acetylhydrolase (Homo sapiens), Q13093; recombinant pPAFAH, FP-rhodamine probe fluorescence polarization; inhibition, % at 3.39 µM; 1.5% of 330,000 active;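 active = inhibition above the mean inhibition across the screen plus 3 SD, cut at about 25% in these data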;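 also: inhibitors block binding of the rhodamine activity-based probe so polarization drops; 0% = enzyme with DMSO and 100% = wells lacking pPAFAH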
* = called active by the depositor; / = no result shown. Compounds with a hit are over-represented: about 2.9% of the library has one in this group of screens.

SMILES | Fam108B counter | PAFAH1B3 inh | PAFAH2 FP inh | PME-1 inh | PAFAH1B2 inh | pPAFAH inh
CCc1ccc(-c2cn(C3CCCCC3)c(=S)[nH]2)cc1 | 7.7 | 5.6 | 8.7 | 8.2 | 0.7 | 29.6*
COc1ccc(NS(=O)(=O)c2cccc(C(=O)N3CCN(S(=O)(=O)c4ccccc4)CC3)c2)cc1 | / | 11.2 | 5.4 | / | 16.1 | /
COc1cccc(N=Nc2c(N)[nH]n3c(=O)c4c(nc23)CCCC4)c1 | 7.6 | / | / | -2.0 | / | 29.9*
NS(=O)(=O)c1cc(C(=O)Nc2ccc3c(c2)CCC3)ccc1Cl | -2.8 | -3.0 | 6.8 | -4.7 | 0.2 | -3.5
Cc1noc(NS(=O)(=O)c2ccc(NC(=O)CSc3nc4ccccc4s3)cc2)c1C | 0.5 | 7.2 | 5.9 | 4.6 | 28.1* | 0.4
O=C(COc1ccc2c3c(c(=O)oc2c1)CCCC3)NCCCN1CCOCC1 | 3.4 | 5.1 | 5.2 | -0.8 | -4.1 | 1.9
Cc1cc(C(=O)OCC(=O)Nc2ccc(F)cc2[N+](=O)[O-])c2ccccc2n1 | -5.9 | 9.6 | -0.9 | -1.6 | 1.3 | 5.4
COc1ccc(C2CC(c3ccccc3O)=NN2c2ccccc2)cc1 (stereo not given) | 0.1 | 8.8 | 4.2 | -5.8 | -1.8 | 2.0
O=C(O)c1ccccc1C(=O)NCCc1ccc(Cl)cc1 | 1.4 | 14.1 | 6.8 | 3.8 | 29.6* | 5.9
Cc1ccc(NS(=O)(=O)c2cccc(C(=O)N/N=C/c3ccc4c(c3)OCCO4)c2)c(C)c1 | -45.3 | -34.5 | -60.2 | -55.1 | -14.4 | 31.9*
NS(=O)(=O)c1ccc(-c2ccc(/C=C3\SC(=S)N(C4CCS(=O)(=O)C4)C3=O)o2)cc1 (stereo not given) | -0.6 | 4.6 | 5.0 | -4.8 | 4.8 | 24.8*
OCCN1CCN(c2ncnc3c2c(-c2ccccc2)cn3-c2ccc(F)cc2)CC1 | 1.3 | 4.3 | -4.8 | 3.0 | -1.2 | 25.1*
Fc1ccc(-c2cc(C(F)(F)C(F)F)[nH]n2)cc1 | 0.0 | / | / | 1.2 | / | 25.2*
O=C(CC1CC2CCC1C2)N1CCN(S(=O)(=O)c2ccccc2F)CC1 (stereo not given) | / | 5.2 | 7.6 | 2.8 | 4.0 | 1.8
CC1CCCCN1CC(O)COCc1ccccc1 (stereo not given) | / | -2.6 | -2.1 | / | -3.6 | /
COc1ccc(Cn2nnnc2CN(Cc2cc3cc(C)ccc3[nH]c2=O)C2CCCC2)cc1 | -4.8 | 3.4 | 3.7 | 0.6 | 25.8* | 1.8
Oc1c(Cl)cc(Cl)cc1/C=N/c1nc(-c2ccc(Cl)cc2)cs1 | 8.6 | 4.4 | 8.2 | 2.9 | 48.4* | 14.7
CCC(NC(=O)c1ccncc1)c1ccccc1 (stereo not given) | 4.6 | 9.2 | 7.0 | 6.2 | 3.6 | 7.2
COc1cccc2c1C(=O)c1c(O)c3c(c(O)c1C2=O)CC(O)(C(C)=O)CC3OC1CC(O)C(O)C(C)O1 (stereo not given) | / | 52.0* | 68.2* | / | 65.3* | /
Cc1cccc(NC(=O)Cn2cnc3ccc(S(=O)(=O)N4CCC(C)CC4)cc3c2=O)n1 | -7.4 | 1.0 | -1.2 | -1.1 | 24.2* | 0.8
CCOc1ccccc1-n1c(=S)sc2c(=O)n(-c3ccccc3)c(=S)[nH]c21 | 3.2 | 6.0 | -3.9 | 2.9 | -3.6 | 2.2
Cc1[nH]c2ccccc2c1/C=C/c1nc2ccccc2c(=O)n1CCO | 12.4 | 9.5 | 7.3 | 70.2* | 4.5 | 17.4
CN(Cc1ccccc1F)C(=O)CCNC(=O)c1ccc(C(C)(C)C)cc1 | / | 1.5 | -3.2 | -3.0 | 27.9* | 4.8
NS(=O)(=O)c1ccc(NC(=O)CSc2nc3ccccc3n2-c2ccccc2)cc1 | -9.7 | -14.6 | -14.8 | -13.8 | -2.9 | 31.6*
O=S(=O)(c1ccc(Cl)cc1)N1CCN(c2ccc(N3CCOCC3)nn2)CC1 | 1.4 | -2.1 | -4.9 | 11.6 | 26.4* | 4.7
SMILES | Fam108B counter | PAFAH1B3 inh | PAFAH2 FP inh | PME-1 inh | PAFAH1B2 inh | pPAFAH inh
Cc1ccc(C(=O)NCCc2nc3ccccc3[nH]2)cc1[N+](=O)[O-] | -2.2 | -2.1 | -0.6 | -4.2 | 2.3 | -3.8
NC(=O)c1cc([N+](=O)[O-])ccc1NCc1ccc(N)cc1 | 0.1 | 13.8 | -6.8 | 4.4 | 5.4 | 4.0
Cc1ccc(NS(=O)(=O)c2ccc3c(c2)oc(=O)n3C)cc1C | 2.8 | 14.0 | 24.1 | -0.5 | 12.6 | 16.3
O=C(Nc1ccc(F)cc1F)N1CCN(CCc2ccccc2)CC1 | -2.7 | -0.6 | 9.6 | -1.6 | 0.8 | 4.9
O=C(OCc1ccc([N+](=O)[O-])cc1Cl)c1cnccn1 | 5.3 | 0.5 | 6.4 | -2.3 | 1.2 | 1.9
CC(C)(C)C1CCC(=O)C(C2(O)C(=O)Nc3ccccc32)C1 (stereo not given) | 3.3 | 10.2 | 0.3 | 6.2 | 27.1* | 5.4
CC(=O)c1nn(-c2cccc(Br)c2)cc1C(=O)c1ccco1 | -2.7 | 8.1 | 5.2 | 5.1 | -3.7 | 25.2*
Cc1ccc(/C=C2\Oc3c(ccc(O)c3CN3CCN(CCO)CC3)C2=O)cc1 | -0.9 | 3.1 | 17.9 | 3.7 | -1.9 | -3.0
CCN1/C(=C/C=C/c2oc3ccc4ccccc4c3[n+]2CC)Oc2ccc3ccccc3c21 | 117.8* | / | / | -56.6 | / | 41.8*
O=C(N/N=C/c1c[nH]c2ccccc12)c1cc(-c2ccc(-c3ccccc3)cc2)n[nH]1 | 13.1 | -5.1 | -34.1 | -14.1 | -1.2 | 0.2
CCOc1cccc(C=NNc2ccc(S(=O)(=O)Nc3ccccc3C(=O)O)cc2[N+](=O)[O-])c1O | / | 9.5 | 7.1 | / | 16.0 | 30.1*
COc1cccc(Oc2ccc(S(=O)(=O)N3CCCC3)cc2[N+](=O)[O-])c1 | 2.4 | 1.1 | -2.9 | 26.1* | 7.0 | 2.4
COc1ccc(OC)c(/C=C/C(=O)N(C)CC(=O)Nc2ccc(N3CCOCC3)cc2)c1 | / | 5.6 | -1.2 | 6.5 | 5.1 | 3.0
COc1ccc(/C=N/NC(=O)c2ccc(CN3C(=O)c4cccc5cccc3c45)cc2)cc1O | 8.9 | 25.5 | -33.9 | -2.0 | 27.1* | 4.9
CCOC(=O)N1CCc2c(sc(NC(=O)c3ccc(Cl)s3)c2C(N)=O)C1 | 8.9 | / | / | -5.6 | / | 24.9*
CCC1(C)Cc2c(sc3nc(NN)n(C)c(=O)c23)CO1 (stereo not given) | 2.4 | 8.2 | 11.3 | 36.8* | 3.6 | 4.9
N#CC1=C(S)N(c2ccc(F)cc2)C(c2cccs2)NC1=O (stereo not given) | / | 7.7 | 1.0 | / | 16.6 | /
COc1cccc(NC(=O)CN(C)C(=O)C2CC(=O)N(CCc3ccc(OC)c(OC)c3)C2)c1 (stereo not given) | / | -0.3 | -1.0 | / | 1.0 | /
Cc1ccc(NS(=O)(=O)c2cccc(C(=O)NCC3CCCO3)c2)cc1 (stereo not given) | 2.0 | 3.2 | -0.1 | 4.9 | 1.8 | 30.5*
C/C(=N\NC(=O)Cn1nnc2ccccc21)c1ccco1 | 4.5 | 4.8 | -3.5 | -5.7 | 0.2 | 3.1
COC(=O)C(C)NC(=O)C12CC3CC(CC(C3)C1)C2 (stereo not given) | -3.3 | 2.9 | 4.5 | -7.1 | 3.3 | 1.0
CN(C)C(=O)N1CCC(C(=O)N2CCCC(C(=O)c3ccc(C(C)(C)C)cc3)C2)CC1 (stereo not given) | 1.9 | 1.5 | 9.3 | 3.1 | 1.4 | 26.1*

Screens from PubChem.
